These results are taken from PubChem BioAssay (Tox21).

Where “and” joins values, the source holds several entries; their conditions need not be identical. Equal entries are not always repeated. Inconclusive results are not listed. Where a structure was tested more than once in an assay, its records may differ in their call. Calls of active or inactive are those of the source. Unless noted, the call rests on the fitted dose curve; in most records, active means well fitted curve in the direction sought with a large enough effect in the repeat runs; inconclusive means weak or mixed curves; inactive means no such curve, though single readings can be large; an effect the other way counts as inactive or inconclusive.

The nature of experiment [1]: qHTS assay to identify aromatase inhibitors - cell viability counter screen (AID 743084;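 further: cells stimulated with testosterone during compound exposure; nearly all actives have a fitted effect of over 55% in size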). (In qHTS, concentration-response curves come from the screen itself.)
Experiment [2] addresses Aryl hydrocarbon receptor (Homo sapiens) (UniProt P35869). Nature of the experiment: qHTS assay to identify small molecule that activate the aryl hydrocarbon receptor (AhR) signaling pathway (AID 743085). Further: nearly all actives have a fitted effect of over 15% in size. Further: potency means the concentration at half of the fitted maximal effect.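 On activation: HG2L7.5c1 human HepG2 liver cells with stably integrated DRE-driven firefly reporter; series mostly up to about 70 µM.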 In short, it runs like this:
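Luminescence (ONE-Glo) from a dioxin-responsive-element luciferase reporter in HG2L7.5c1 HepG2 cells after 24 hr compound exposure at 37C; viability measured by CellTiter-Fluor fluorescence beforehand.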

Experiment [3] in a line: qHTS assay to identify small molecule that activate the aryl hydrocarbon receptor (AhR) signaling pathway - cell viability counter screen (AID 743086). Further: series mostly up to about 70 µM; nearly all actives have a fitted effect of over 45% in size. In short, it runs like this: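 Cytotoxicity counter screen: CellTiter-Fluor signal (30 min, 37 C) in 4000 HepG2 cells/well carrying the DRE-luciferase reporter, following 24 h compound exposure at 37 C.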
Experiment [4] deals with Peroxisome proliferator-activated receptor gamma (Homo sapiens) (UniProt P37231). Kind of experiment: qHTS assay to identify small molecule agonists of the peroxisome proliferator-activated receptor gamma (PPARg) signaling pathway (AID 743094; active means well fitted activation curve with a large enough effect in the signal ratio in the repeat runs, not every such curve was filed as active; the % refers to the signal ratio). The method, boiled down:
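GeneBLAzer PPARg UAS-bla HEK293H cells carrying a stably integrated beta-lactamase reporter were pre-incubated 5 h at 37C, then exposed to compounds in DMSO for 17 h at 37C; LiveBLAzer B/G FRET substrate was added for 1 h at room temperature and fluorescence read.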

Experiment [5] shares this target. Kind of experiment: qHTS assay to identify small molecule antagonists of the peroxisome proliferator-activated receptor gamma (PPARg) signaling pathway (AID 743191; calls by dose curve; further: series mostly up to about 63 µM; nearly all actives have a fitted effect of over 30% in size). In short, it runs like this: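 Beta-lactamase reporter under UAS control in HEK293H PPARg-bla cells; compound treatment 17 h at 37C. Read-out: fluorescence intensity after 1 h room-temperature incubation with LiveBLAzer B/G FRET substrate.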

Experiment [6] is described as follows: qHTS assay to identify small molecule antagonists of the peroxisome proliferator-activated receptor gamma (PPARg) signaling pathway - cell viability counter screen (AID 743194). Further: nearly all actives have a fitted effect of over 55% in size. Further: potency means the concentration at half of the fitted maximal effect. The following applies: Potency: co-treated with 50 nM rosiglitazone unless noted. In short, it runs like this: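 Viability was measured as CellTiter-Glo luminescence in GeneBLAzer PPARg UAS-bla HEK293H cells. These cells had been exposed 17 h at 37 C to compounds together with rosiglitazone at 50 nM final, with the beta-lactamase readout taken in the same wells.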

Experiment [7] in a line: qHTS assay for small molecule agonists of the antioxidant response element (ARE) signaling pathway (AID 743202; active means well fitted activation curve with a large enough effect in the signal ratio in the repeat runs, not every such curve was filed as active; the % refers to the signal ratio; further: potency means the concentration at half of the fitted maximal effect). The method, boiled down:
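An ARE-responsive beta-lactamase gene stably integrated in HepG2 cells serves as reporter. After 5 h plating and 16 h compound incubation at 37 C, fluorescence of the B/G FRET substrate was measured.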

A short description of experiment [8]: qHTS assay for small molecule agonists of the antioxidant response element (ARE) signaling pathway - cell viability counter screen (AID 743203; calls by dose curve; further: nearly all actives have a fitted effect of over 55% in size). In short, it runs like this: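 CellSensor ARE-bla HepG2 cells, 2,000 per well, rested 5 hrs at 37C/5% CO2, then exposed to compound in DMSO for 16 hrs; viability read as CellTiter-Glo luminescence after 30 min at room temperature, in the reporter wells.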

The nature of experiment [9]: qHTS assay for small molecule activators of the heat shock response signaling pathway - cell viability counter screen (AID 743209). Further: nearly all actives have a fitted effect of over 50% in size. Further: potency means the concentration at half of the fitted maximal effect. In short, it runs like this:
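CellSensor HSE-bla HeLa cells, plated overnight at 37 C/5% CO2, were exposed to compounds in DMSO for 5 h at 37 C. Viability was then read in the same wells by CellTiter-Glo luminescence after 30 min at room temperature.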

The nature of experiment [10]: qHTS assay for small molecule activators of the heat shock response signaling pathway (AID 743210; active means well fitted activation curve with a large enough effect in the signal ratio in the repeat runs, with a control signal flat, not every such curve was filed as active; the % refers to the signal ratio;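 further: HeLa cells with beta-lactamase reporter driven by heat shock elements; series mostly up to about 63 µM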). The method, boiled down: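 In HSE-bla HeLa cells, 5 h compound incubation (37 C) precedes addition of LiveBLAzer B/G substrate; after 2.5 h at room temperature, fluorescence intensity indicates reporter induction.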
Experiment [11] is described as follows: qHTS assay to identify small molecule agonists of the peroxisome proliferator-activated receptor delta (PPARd) signaling pathway - cell viability counter screen (AID 743211). Further: nearly all actives have a fitted effect of over 55% in size. In short, it runs like this: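 Viability was measured as CellTiter-Glo luminescence (30 min, room temperature) in the same wells as the beta-lactamase readout. GeneBLAzer PPARd UAS-bla HEK293H cells received compound after 5 h plating and were incubated 17 h at 37 C.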

The target in experiment [12] is Peroxisome proliferator-activated receptor delta (Homo sapiens) (UniProt Q03181). Nature of the experiment: qHTS assay to identify small molecule agonists of the peroxisome proliferator-activated receptor delta (PPARd) signaling pathway (AID 743212; calls by dose curve). In short, it runs like this:
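HEK293H UAS-bla reporter cells, human PPARd system; compounds delivered in DMSO after 5 h plating, then at 37 C. Beta-lactamase FRET read, 2 h RT substrate step.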

A short description of experiment [13]: qHTS assay to identify small molecule antagonists of the peroxisome proliferator-activated receptor delta (PPARd) signaling pathway - cell viability counter screen (AID 743213). Further: nearly all actives have a fitted effect of over 50% in size. In short, it runs like this:
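Cytotoxicity counter screen: CellTiter-Glo luminescence read 30 min after addition, in the same wells as the reporter assay. There, PPARd UAS-bla HEK293H cells (3000/well) were treated 17 h at 37 C with compound and 300 nM L165041.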

The target in experiment [14] is Peroxisome proliferator-activated receptor delta (Homo sapiens) (UniProt Q03181). Nature of the experiment: qHTS assay to identify small molecule antagonists of the peroxisome proliferator-activated receptor delta (PPARd) signaling pathway (AID 743215; active means well fitted inhibition curve with a large enough effect in the signal ratio in the repeat runs, not every such curve was filed as active; the % refers to the signal ratio;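 further: cells stimulated with agonist L165041 at 300 nM final during compound exposure; series mostly up to about 62 µM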). In short, it runs like this:
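PPARd UAS-bla HEK293H cells were pre-incubated 5 h at 37 C, then given test compounds in DMSO plus agonist L165041 (300 nM final). After 17 h at 37 C, beta-lactamase FRET substrate was added; fluorescence read after 2 h at room temperature.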

The nature of experiment [15]: qHTS assay to identify small molecule agonists of the farnesoid-X-receptor (FXR) signaling pathway - cell viability counter screen (AID 743218). Further: nearly all actives have a fitted effect of over 45% in size. In short, it runs like this:
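FXR-UAS-bla HEK 293T cells, plated 5 h at 37 C, were exposed to compounds for 16 h at 37 C. CellTiter-Glo was then added to the same wells as the bla readout; luminescence read after 30 min at room temperature.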

Experiment [16] in a line: qHTS assay to identify small molecule antagonists of the farnesoid-X-receptor (FXR) signaling pathway - cell viability counter screen (AID 743221; active means well fitted cell-killing curve with a large enough effect in the repeat runs, not every such curve was filed as active; further: nearly all actives have a fitted effect of over 50% in size). In short, it runs like this: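 Cytotoxicity counter screen run in the FXR-bla reporter wells: HEK 293T cells exposed to compound with 50 uM (final) chenodeoxycholic acid for 16 h, 37 C, then viability measured by CellTiter-Glo luminescence after 30 min, room temperature.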

In experiment [17] the target is Vitamin D3 receptor (Homo sapiens) (UniProt P11473). Nature of the experiment: qHTS assay to identify small molecule agonists of the vitamin D receptor (VDR) signaling pathway (AID 743222; calls by dose curve). The method, boiled down:
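VDR-bla cells were plated 4 h at 37C/5% CO2, then exposed to compounds in DMSO for 16 h. After LiveBLAzer B/G FRET substrate addition and 2 h at room temperature, beta-lactamase reporter fluorescence was read.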

For experiment [18] the target is unchanged. Kind of experiment: qHTS assay to identify small molecule antagonists of the vitamin D receptor (VDR) signaling pathway (AID 743223; active means well fitted inhibition curve with a large enough effect in the signal ratio in the repeat runs, not every such curve was filed as active; the % refers to the signal ratio). In short, it runs like this: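 Antagonist mode: compound added to VDR-bla cells alongside agonist 1alpha,25-dihydroxyvitamin D3 (3 nM final), incubation 16 h at 37C. Read-out is LiveBLAzer FRET fluorescence, 2 h at room temperature.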

Experiment [19] concerns the target Bile acid receptor (Homo sapiens) (UniProt Q96RI1). Kind of experiment: qHTS assay to identify small molecule agonists of the farnesoid-X-receptor (FXR) signaling pathway (AID 743220; active means well fitted activation curve with a large enough effect in the signal ratio in the repeat runs, not every such curve was filed as active; the % refers to the signal ratio). The method, boiled down: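 Beta-lactamase reporter under UAS control in GeneBLAzer FXR HEK 293T cells (5000/well) measured with LiveBLAzer FRET substrate after 2 h at room temperature. Compound exposure lasted 16 h at 37C.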

Chain of Peroxisome proliferator-activated receptor delta (Homo sapiens) (Q03181 whole entry, looked up): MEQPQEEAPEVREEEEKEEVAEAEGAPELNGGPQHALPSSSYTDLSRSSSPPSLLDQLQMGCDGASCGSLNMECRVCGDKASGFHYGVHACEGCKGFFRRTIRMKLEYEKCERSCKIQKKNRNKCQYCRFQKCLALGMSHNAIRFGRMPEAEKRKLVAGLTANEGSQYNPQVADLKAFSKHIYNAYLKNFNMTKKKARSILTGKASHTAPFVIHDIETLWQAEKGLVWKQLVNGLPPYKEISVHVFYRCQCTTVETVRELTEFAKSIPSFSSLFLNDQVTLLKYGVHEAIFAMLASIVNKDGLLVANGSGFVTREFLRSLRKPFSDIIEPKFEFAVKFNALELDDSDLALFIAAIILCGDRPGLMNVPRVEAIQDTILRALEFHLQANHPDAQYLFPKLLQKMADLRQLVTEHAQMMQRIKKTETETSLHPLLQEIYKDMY
Chain of Bile acid receptor (Homo sapiens) (Q96RI1 whole entry, looked up): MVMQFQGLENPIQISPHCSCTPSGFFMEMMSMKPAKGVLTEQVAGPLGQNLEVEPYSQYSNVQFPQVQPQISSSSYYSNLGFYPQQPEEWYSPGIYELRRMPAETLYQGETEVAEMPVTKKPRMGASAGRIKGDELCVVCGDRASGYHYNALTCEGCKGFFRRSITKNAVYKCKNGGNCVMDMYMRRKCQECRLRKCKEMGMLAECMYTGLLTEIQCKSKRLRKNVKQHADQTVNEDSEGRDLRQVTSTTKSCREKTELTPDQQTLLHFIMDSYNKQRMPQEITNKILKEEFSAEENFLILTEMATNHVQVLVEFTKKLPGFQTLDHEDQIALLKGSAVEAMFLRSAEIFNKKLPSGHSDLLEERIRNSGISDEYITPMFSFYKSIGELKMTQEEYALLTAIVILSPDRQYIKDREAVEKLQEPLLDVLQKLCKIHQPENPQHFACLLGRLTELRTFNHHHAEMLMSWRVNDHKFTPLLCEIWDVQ
Chain of Peroxisome proliferator-activated receptor gamma (Homo sapiens) (P37231 whole entry, looked up): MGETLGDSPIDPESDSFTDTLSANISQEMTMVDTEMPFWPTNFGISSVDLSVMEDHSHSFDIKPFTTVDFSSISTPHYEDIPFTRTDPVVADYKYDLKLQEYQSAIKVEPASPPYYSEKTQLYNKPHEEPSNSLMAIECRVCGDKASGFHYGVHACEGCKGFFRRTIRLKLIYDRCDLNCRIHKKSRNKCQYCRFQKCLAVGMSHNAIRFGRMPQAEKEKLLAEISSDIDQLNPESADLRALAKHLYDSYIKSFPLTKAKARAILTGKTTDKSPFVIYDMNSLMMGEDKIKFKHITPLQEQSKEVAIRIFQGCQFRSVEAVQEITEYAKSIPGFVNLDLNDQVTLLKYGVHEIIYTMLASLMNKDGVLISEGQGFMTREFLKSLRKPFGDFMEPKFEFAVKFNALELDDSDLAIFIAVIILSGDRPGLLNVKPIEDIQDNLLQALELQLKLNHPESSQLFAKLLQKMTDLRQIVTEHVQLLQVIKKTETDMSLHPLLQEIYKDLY
Chain of Vitamin D3 receptor (Homo sapiens) (P11473 whole entry, looked up): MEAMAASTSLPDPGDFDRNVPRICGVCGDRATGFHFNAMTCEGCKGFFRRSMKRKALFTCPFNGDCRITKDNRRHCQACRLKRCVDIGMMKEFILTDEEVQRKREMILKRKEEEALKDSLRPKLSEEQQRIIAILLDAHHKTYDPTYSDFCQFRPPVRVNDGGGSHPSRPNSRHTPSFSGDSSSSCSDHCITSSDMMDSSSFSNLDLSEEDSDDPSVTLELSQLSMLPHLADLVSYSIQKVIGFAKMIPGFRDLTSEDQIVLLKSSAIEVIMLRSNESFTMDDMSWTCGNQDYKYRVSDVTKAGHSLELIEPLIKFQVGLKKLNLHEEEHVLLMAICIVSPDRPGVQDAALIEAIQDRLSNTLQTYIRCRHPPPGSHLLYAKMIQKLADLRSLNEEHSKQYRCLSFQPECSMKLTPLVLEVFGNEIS
Chain of Aryl hydrocarbon receptor (Homo sapiens) (P35869 whole entry, looked up): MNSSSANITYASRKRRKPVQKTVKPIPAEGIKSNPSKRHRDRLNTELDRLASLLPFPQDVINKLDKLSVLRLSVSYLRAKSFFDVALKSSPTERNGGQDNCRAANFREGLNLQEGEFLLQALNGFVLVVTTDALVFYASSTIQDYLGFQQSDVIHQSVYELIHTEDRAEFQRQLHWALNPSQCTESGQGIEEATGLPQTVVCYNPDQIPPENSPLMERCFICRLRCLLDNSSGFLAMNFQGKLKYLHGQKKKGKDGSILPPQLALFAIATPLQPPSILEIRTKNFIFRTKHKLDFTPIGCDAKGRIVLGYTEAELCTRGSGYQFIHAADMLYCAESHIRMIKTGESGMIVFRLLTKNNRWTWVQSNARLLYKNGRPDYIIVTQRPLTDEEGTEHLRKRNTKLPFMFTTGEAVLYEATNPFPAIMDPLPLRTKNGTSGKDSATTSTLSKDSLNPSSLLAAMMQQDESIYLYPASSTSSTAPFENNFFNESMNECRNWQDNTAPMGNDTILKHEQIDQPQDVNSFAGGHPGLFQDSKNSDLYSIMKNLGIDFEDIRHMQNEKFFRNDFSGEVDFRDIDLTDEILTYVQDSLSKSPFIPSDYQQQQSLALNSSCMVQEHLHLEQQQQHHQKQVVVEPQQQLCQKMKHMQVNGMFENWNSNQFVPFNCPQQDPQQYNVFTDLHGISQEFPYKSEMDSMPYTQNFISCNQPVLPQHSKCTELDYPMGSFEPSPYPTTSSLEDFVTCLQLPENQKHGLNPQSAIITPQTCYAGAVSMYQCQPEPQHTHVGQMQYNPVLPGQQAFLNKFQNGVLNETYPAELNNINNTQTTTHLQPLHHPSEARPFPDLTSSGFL

With `CC(C)C(=O)OCC(C)(C)C(OC(=O)C(C)C)C(C)C` (centres undefined), the Potency result in [1], in [2], in [3], in experiment [4], in experiment [5] and in experiment [7] was “inactive” in each case. Moreover, the Potency result in [8], in experiment [10], in experiment [11], in experiment [12], in [13] and in experiment [14] was “inactive” each time. Also, the Potency entry in experiment [15] and in [16] was “inactive” in each case. In addition, the Potency was 35 µM [setting not given] (active) in experiment [6]; 24.8 µM (active) and inactive in experiment [9]. The result in experiment [17] and in experiment [18] was inactive.

Take `CCCCC(CC)COC(=O)Cl` (centres undefined): the Potency entry in [1], in experiment [2], in experiment [3], in experiment [4], in experiment [5] and in experiment [6] was “inactive” throughout. Moreover, the Potency entry in experiment [7], in [8], in experiment [9], in experiment [10], in [11] and in experiment [13] was “inactive” each time. Further, in experiment [16], the Potency entry was “inactive”. For the same molecule, the call in experiment [19], in experiment [17] and in experiment [18] was inactive.

Consider `Cc1cc(Cl)ccc1OCCCC(=O)O`, for which the Potency entry in [1], in experiment [2], in experiment [3], in [4], in [5] and in experiment [6] was “inactive” each time. Also, the Potency result in experiment [7], in experiment [8], in experiment [9], in [10], in experiment [11] and in experiment [12] was “inactive” in each case. Besides, the Potency result in experiment [13], in experiment [14] and in [16] was “inactive” throughout. The call in experiment [17] and in experiment [18] was inactive.

On to `N#CC(Br)Br`, for which the Potency result in [1], in [2], in [3], in [4], in experiment [5] and in [6] was “inactive” in each case. Also, the Potency result in experiment [8], in [9], in [10], in experiment [11], in experiment [12] and in experiment [13] was “inactive” each time. Further, the Potency entry in experiment [14] and in experiment [16] was “inactive” in each case. Also, the Potency in experiment [7] was 34.2 µM (active).

As for `C=C(C)C(=O)OCC1CO1` (centres undefined), the Potency result in [1], in [2], in experiment [3], in experiment [4], in experiment [5] and in experiment [6] was “inactive” throughout. In addition, the Potency entry in experiment [7], in experiment [8], in experiment [9], in experiment [10], in experiment [11] and in experiment [12] was “inactive” in each case. Moreover, the Potency result in experiment [13], in [14], in [15] and in experiment [16] was “inactive” each time. In addition, the molecule was classed as inactive in experiment [19], in experiment [17] and in [18].

Turning to `O=C(NC(=O)c1c(F)cccc1F)Nc1ccc(Cl)cc1`, the Potency result in experiment [1], in experiment [3], in experiment [4], in [5], in [6] and in experiment [7] was “inactive” throughout. Besides, the Potency entry in experiment [8], in experiment [9], in [10], in experiment [11], in experiment [12] and in experiment [13] was “inactive” throughout. Moreover, the Potency entry in [15] and in experiment [16] was “inactive” each time. Also, in experiment [2], the Potency is 97.1 nM (active) and 611 nM (active). The molecule was classed as inactive in experiment [17] and in experiment [18].

Regarding `Clc1nc(Cl)nc(Cl)n1`, the Potency entry in [1], in experiment [2], in experiment [3], in experiment [4], in [5] and in experiment [6] was “inactive” each time. The Potency entry in experiment [7], in experiment [8], in [9], in experiment [10], in [11] and in experiment [12] was “inactive” throughout. The Potency entry in experiment [13], in experiment [14] and in [16] was “inactive” throughout. In addition, the molecule was called inactive in experiment [17] and in experiment [18].
